The values that follow are results of earlier work, collected in PubChem BioAssay AID977611.

Out of some 3,900 compounds screened, about 3,900 (100%) were called active. The limit is not given here; nearly all actives have Kd up to about 4200 µM. The set was probably picked from earlier hits. This is one part of the list. Bridge positions count the residues as written; N and C are the ends. Square brackets hold non-standard residues; d marks the D form. Peptide text beside a SMILES is read from it. Orn(CH(NH2)2) = NC(N)NCCC[C@H](N)C(=O)O

This series is described as follows: PubChem AID 977611. As to conditions: PDB protein-ligand complexes, literature Kd.

One may read the Kd as the constant that tells how readily two partners part at equilibrium. Turning to `O=C1N=C(N=Nc2c(O)[nH]c3ccc(S(O)(O)O)cc23)S/C1=C\c1ccco1`, the dissociation constant Kd (protein: NUCLEOCAPSID PROTEIN P7, PDB entry 2m3z) is 0.27 µM (active).

For `Oc1ccc2c3c1O[C@H]1c4[nH]c5ccccc5c4C[C@@]4(O)[C@@H](C2)N(CC2CC2)CC[C@]314`, the dissociation constant (Kd) (protein: Soluble cytochrome b562, Delta-type opioid receptor chimeric protein, PDB entry 4n6h) was 0.00052 µM (active).

In the case of H-SSKPDIVG-OH, the Kd (protein: NprR, PDB entry 4gpk) is 0.03 µM (active).

H-SPSGVFTFG-OH: the equilibrium dissociation constant (Kd) (protein: Capsid protein p24, PDB entry 4u0c) was 49 µM (active) and the Kd (protein: Gag polyprotein, PDB entry 4u0d) was 49 µM (active).

Take `CC(C)[C@H](NC(=O)[C@H](CO[P+](O)(O)O)NC(=O)[C@H](Cc1cnc[nH]1)NC(=O)[C@@H](N)Cc1ccc(O)cc1)C(=O)N[C@H](C(=O)N[C@@H](CCCNC(N)N)C(=O)N[C@@H](Cc1ccc(O)cc1)C(=O)N[C@@H](C)C(=O)O)C(C)C`: the equilibrium dissociation constant (Kd) (protein: MOB kinase activator 1A, PDB entry 4jiz) was 2.4 µM (active).

H-KHWVYY-OH: for the setting “PDB entry 1abt”, the Kd was 1.4 µM (active).

For the molecule `OC[C@H]1O[C@@H](S[C@@H]2O[C@H](CO)[C@H](O)[C@H](O)[C@@H]2O)[C@@H](O)[C@@H](O)[C@H]1O`, for the setting “protein: Galectin-3, PDB entry 4jck”, the dissociation constant (Kd) was 4300 µM (active).

Take `OC[C@H]1O[C@@H](S[C@@H]2O[C@H](CO)[C@H](O)[C@H](O)[C@H]2O)[C@H](O)[C@@H](O)[C@H]1O`: the Kd (protein: Galectin-3, PDB entry 4jc1) is 50 µM (active).

For the molecule `O=c1cccc2n1C[C@@H]1CNC[C@H]2C1`, the Kd runs as follows: (protein: Aplysia californica acetylcholine-binding protein (AChBP), PDB entry 4AFO) 1.64 µM (active); (protein: Aplysia californica acetylcholine-binding protein (AChBP), PDB entry 4bqt) 1.64 µM (active).

As to `Cc1ccc(N2C(=O)C(=O)/C(=C(/O)c3ccccc3)[C@@H]2c2cc(Br)cs2)cc1C(=O)O`, the Kd (protein: Polymerase cofactor Ebola virus VP35, PDB entry 4ibd) was 215 µM (active).

With `O=C1C(=O)N(c2ccc(Cl)c(C(=O)O)c2)[C@@H](c2cc(Br)cs2)/C1=C(\O)c1ccccc1`, the Kd (protein: Polymerase cofactor Ebola virus VP35, PDB entry 4ibe) is 70.6 µM (active).

Consider `O=C(O)[C@H]1C2CCC(CC2)[C@@H]1Nc1nc(-c2c[nH]c3ncc(F)cc23)ncc1F`, for which the Kd (protein: Influenza polymerase basic protein 2 (PB2), PDB entry 4p1u) is 0.003 µM (active).

For the molecule `O=C(O)Cc1ccc(N2C(=O)C(=O)/C(=C(/O)c3ccccc3Cl)[C@@H]2c2ccccc2Cl)cc1`, under “protein: Polymerase cofactor Ebola virus VP35, PDB entry 4ibc”, the Kd is 1050 µM (active).

Regarding `O=C(O)c1cccc(N2C(=O)C(O)=C(C(=O)c3ccc(Cl)s3)[C@@H]2c2cc(Cl)c3c(c2)OCO3)c1`, where the note is “protein: Polymerase cofactor Ebola virus VP35, PDB entry 4ibk”, the equilibrium dissociation constant (Kd) is 50.4 µM (active).

As for `O=C1C(=O)N(c2cccc(C(=O)O)c2)[C@@H](c2cc(Cl)c3c(c2)OCO3)/C1=C(\O)c1cccc(C(F)(F)F)c1`, the Kd (protein: Polymerase cofactor Ebola virus VP35, PDB entry 4ibi) was 73 µM (active).

In the case of `Cc1cccc(/C(O)=C2\C(=O)C(=O)N(c3ccc(CC(=O)O)cc3)[C@H]2c2cc(Cl)c3c(c2)OCO3)c1`, the equilibrium dissociation constant (Kd) (protein: Polymerase cofactor Ebola virus VP35, PDB entry 4ibg) was 108 µM (active).

For `O=C1C(=O)N(c2cccc(C(=O)O)c2)[C@@H](c2cccc(C(F)(F)F)c2)/C1=C(\O)c1cccc(C(F)(F)F)c1`, the Kd (protein: Polymerase cofactor Ebola virus VP35, PDB entry 4ibj) was 47 µM (active).

With `CCN1c2cc(N)ccc2-c2ccc(N)cc2[C@H]1c1ccccc1`, under “protein: Putative regulatory protein, PDB entry 3vvy”, the dissociation constant (Kd) was 14.6 µM (active).

For the molecule `CO[C@@H]1O[C@@H](C)[C@@H](O)[C@@H](O)[C@@H]1O`, the equilibrium dissociation constant (Kd) (protein: Ralstonia solanacearum fucose-binding lectin protein, PDB entry 4csd) was 1.23 µM (active).

As to `Nc1c(O)n(Cc2ccccc2)c(=O)[nH]c1=O`, the Kd (protein: Glucose-1-phosphate thymidylyltransferase (RmlA), PDB entry 3zll) was 0.395 µM (active) and the Kd (protein: Glucose-1-phosphate thymidylyltransferase (RmlA), PDB entry 4AS6) is 0.395 µM (active).

On to `C[C@@H](O)[C@H](NC(=O)[C@@H]1CCCN1C(=O)[C@H](CO)NC(=O)[C@@H](N)Cc1ccc(O)cc1)C(=O)N[C@@H](CO[P+](O)(O)O)C(=O)N1CCC[C@H]1C(=O)N[C@@H](CO)C(=O)O`, for which the dissociation constant Kd (protein: CTD INTERACTING DOMAIN of RNA processing factor SCAF8, PDB entry 3d9m) is 330 µM (active).

Take `C[C@@H](O)[C@H](NC(=O)[C@@H]1CCCN1C(=O)[C@H](CO[P+](O)(O)O)NC(=O)[C@@H](N)Cc1ccc(O)cc1)C(=O)N[C@@H](CO)C(=O)N1CCC[C@H]1C(=O)O`: the Kd (protein: CTD INTERACTING DOMAIN of RNA processing factor SCAF8, PDB entry 3d9n) was 90 µM (active).

Take `C[C@H](Nc1nc(-c2c[nH]c3ncc(Cl)cc23)ncc1F)C(=O)N(C)C`: the Kd (protein: Influenza polymerase basic protein 2 (PB2), PDB entry 4ncm) is 0.1 µM (active).

Consider `CC(C)[C@H](NC(=O)[C@H](Cc1c[nH]c2ccccc12)NC(=O)[C@H](Cc1c[nH]cn1)NC(=O)[C@H](CCCCN)NC(=O)[C@H](Cc1c[nH]c2ccccc12)NC(=O)CNC(=O)[C@H](CCCNC(N)N)NC(=O)[C@@H](N)Cc1ccc(O)cc1)C(=O)N[C@@H](Cc1ccc(O)cc1)C(=O)N[C@@H](Cc1ccc(O)cc1)C(=O)N[C@H](C(=O)N[C@H]1CSSC[C@@H](C(=O)N2CCC[C@H]2C(=O)N[C@@H](CC(=O)O)C(=O)N[C@H](C(=O)N2CCC[C@H]2C(=O)N[C@@H](Cc2ccc(O)cc2)C(=O)O)[C@@H](C)O)NC1=O)[C@@H](C)O` (H-Y[Orn(CH(NH2)2)]GWKHWVYYTCCPDTPY-OH; disulfide 12-13), for which the Kd (protein: Cbtx, PDB entry 1lxh) was 0.065 µM (active).

`CC(C)[C@H](NC(=O)[C@H](Cc1c[nH]c2ccccc12)NC(=O)[C@H](Cc1c[nH]cn1)NC(=O)[C@H](CCCCN)NC(=O)[C@H](Cc1c[nH]c2ccccc12)NC(=O)CNC(=O)[C@H](CCCNC(N)N)NC(=O)[C@@H](N)Cc1ccc(O)cc1)C(=O)N[C@@H](Cc1ccc(O)cc1)C(=O)N[C@@H](Cc1ccc(O)cc1)C(=O)N[C@H](C(=O)N[C@H]1CSSC[C@@H](C(=O)N2CCC[C@H]2C(=O)N[C@@H](CC(=O)O)C(=O)N[C@H](C(=O)N2CCC[C@H]2C(=O)N[C@@H](Cc2ccc(O)cc2)C(=O)O)[C@H](C)O)NC1=O)[C@@H](C)O`: the Kd (PDB entry 1idg) is 0.065 µM (active).

On to `C[C@H](CC(=O)O)c1n[nH]c2nc(N)[nH]c(=O)c2c1=O`, for which, where the note is “protein: Dihydropteroate Synthase, PDB entry 4d8z”, the Kd is 0.51 µM (active).
